# Calls of active or inactive are those of the source.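 How the source made its calls: active means glucocerebrosidase enzyme activity raised in patient cells of every tested mutation; inactive means no rise in glucocerebrosidase activity for any mutation.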
# Target: Lysosomal acid glucosylceramidase (Homo sapiens) (UniProt P04062)
# Test: Extended Characterization of Activators of N370S glucocerebrosidase as a Potential Chaperone Treatment of Gaucher Disease: Quantification of GCase activity
# Conditions: Gaucher patient macrophages, GCase 4MU fluorescence
# Excerpt: Glucocerebrosidase (GCase) catalyzes the hydrolysis of beta-glucocerebroside to glucose and ceramide in lysosomes. Mutations in the glucocerebrosidase gene result in Gaucher disease, an autosomal recessive lysosomal storage disorder. Many of the mutations encountered in patients with Gaucher disease are missense alterations that may cause misfolding, decreased stability and/or mistrafficking of this lysosomal protein. […] These inhibitors include iminosugar analogs and other inhibitors that were discovered as part of previous work. However, the enhancement of enzyme activity by the chaperone action of an enzyme inhibitor must be balanced against the direct inhibition of the enzyme. […] In this extended characterization of our probe, we have further characterized the activity of ML198 in patient-derived cellular models of Gaucher disease. In Gaucher-derived macrophages from 17 patients, with 4 separate mutation, we quantified GCase activity using a fluorescence read-out. NIH Chemical Genomics Center [NCGC] NIH Molecular Libraries Probe Production Centers Network [MLPCN] […]
# Treated cells were cultured in black 96-well plates. After adding 100 µl assay buffer (200 mM sodium acetate (pH4), 5 mM 4MU-betaGlu and protease inhibitor cocktail (Sigma), cells were incubated for 1 hr at 37 degrees C. The reaction was halted using a stop solution (1 M NaOH and 1 M Glycine) and fluorescence measured.
# Chain of Lysosomal acid glucosylceramidase (Homo sapiens) (P04062 40-536 N409S): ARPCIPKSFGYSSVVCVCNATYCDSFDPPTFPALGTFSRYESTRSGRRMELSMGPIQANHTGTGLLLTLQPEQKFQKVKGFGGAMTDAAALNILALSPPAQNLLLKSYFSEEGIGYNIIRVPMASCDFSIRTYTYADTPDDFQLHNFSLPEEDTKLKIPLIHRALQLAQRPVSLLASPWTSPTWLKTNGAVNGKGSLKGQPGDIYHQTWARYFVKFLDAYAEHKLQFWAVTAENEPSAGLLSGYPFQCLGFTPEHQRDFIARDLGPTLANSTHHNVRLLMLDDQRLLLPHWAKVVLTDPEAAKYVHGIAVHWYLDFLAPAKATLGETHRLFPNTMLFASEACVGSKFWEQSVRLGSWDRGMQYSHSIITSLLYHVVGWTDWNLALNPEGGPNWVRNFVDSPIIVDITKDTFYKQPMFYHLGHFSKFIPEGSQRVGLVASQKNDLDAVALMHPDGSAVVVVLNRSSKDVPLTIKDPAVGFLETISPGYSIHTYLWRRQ
row,Structure (SMILES),outcome
1,C#Cc1ccc(NC(=O)c2cnn3c(C)cc(C)nc23)cc1,active; increased

# Reference: PubChem BioAssay AID652095 (National Center for Advancing Translational Sciences (NCATS), 2013)
